hgDAF12 agonist – hgDAF-12 agonism, primary luciferase screen. HEK293 GAL4-hgDAF12 UAS-luciferase reporter, agonist luminescence; normalized to butyrate control. AID 687014. activation, % at 6.8 µM. 370,000 compounds, 1.8% hits;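 active = activation above a cutoff set at the mean of all screened compounds plus 3 SD, cut at about 10% in these data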;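 also: 0% = DMSO wells and 100% = sodium butyrate wells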
DAX1 inh-1 – inhibits human nuclear receptor DAX1; 340,000 compounds, 0.99% hits; inhibition, % at 6.75 µM; HEK293 Gal4-DAX1 luciferase reporter, luminescence; AID 504766; P51843;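 active = inhibition above the mean over all tested compounds plus 3 SD, cut at about 4.2% in these data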;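 also: 0% = DAX1-transfected cells with DMSO and 100% = empty-vector control cells with DMSO; inhibition shows as a rise in luminescence from relieved DAX1 repression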
Target sequence (P51843 207-470 limits assumed): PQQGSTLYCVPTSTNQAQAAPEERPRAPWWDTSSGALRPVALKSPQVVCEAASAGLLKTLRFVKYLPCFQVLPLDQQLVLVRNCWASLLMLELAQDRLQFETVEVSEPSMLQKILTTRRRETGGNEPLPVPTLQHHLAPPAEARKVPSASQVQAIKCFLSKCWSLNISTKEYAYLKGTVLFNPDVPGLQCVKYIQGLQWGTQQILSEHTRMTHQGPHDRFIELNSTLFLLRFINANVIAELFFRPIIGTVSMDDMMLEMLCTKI
ssDAF-12 act – activators of S. stercoralis DAF-12 nuclear receptor | activation, % at 6.8 µM | 370,000 compounds, 1% hits | HEK293 ssDAF-12/GRIP1 lit1-tk-luc reporter, luminescence; % of 3 µM dafachronic acid response;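 active = activation above the mean over all tested compounds plus 3 SD, cut at about 0.9% in these data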;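 also: 0% = DMSO-only wells and 100% = 3 µM delta7-dafachronic acid wells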
hcDAF-12 act – activates DAF-12 receptor from parasite H. contortus | HEK293 hcDAF-12 lit1-tk-luc reporter, luminescence; 0% DMSO, 100% Δ7-dafachronic acid | activation, % at 6.8 µM | 370,000 compounds, 1.4% hits;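 active = activation above the mean of all tested compounds plus 3 SD, cut at about 5.5% in these data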;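 also: 100% = response to 3 µM Δ7-dafachronic acid high control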
DAX1 inh-2 – inhibitors of DAX1 repression of SF-1 activated StAR promoter; HEK293T StAR-luciferase reporter, SF-1/DAX-1 repression relief; inhibition, % at 6.8 µM; 370,000 compounds, 1.1% hits; AID 652010;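 active = inhibition above the mean over all tested compounds plus 3 SD, cut at about 3.6% in these data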;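 also: 0% = DAX-1 cells with DMSO and 100% = cells lacking DAX-1 with DMSO; higher inhibition means more luminescence from relief of DAX-1 repression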
DAX1 inh confirm – confirmation of human DAX1 (NR0B1) inhibitors. inhibition, % at 6.8 µM. 2,400 compounds, 87% hits. shares compounds with DAX1 inh-2. HEK293T StAR-promoter luciferase reporter, SF-1/DAX-1 repression;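 active = inhibition above the average of every tested compound plus 3 SD, cut at about 3.8% in these data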;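 also: 0% = DAX-1 cells with DMSO and 100% = no DAX-1 control cells with DMSO; active compounds raise luminescence by relieving repression of the StAR reporter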
SF1 mutant ctr – counter-screen for DAX1 inhibitors: nonselective inhibitors with SF-1 AF2 mutant; inhibition, % at 6.8 µM; 2,400 compounds, 78% hits; HEK293 StAR-luciferase, luminescence; shares compounds with DAX1 inh-2;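 active = inhibition above the mean of all tested compounds plus 3 SD, cut at about 3% in these data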;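 also: 0% = DAX-1 transfected cells with DMSO and 100% = cells without DAX-1 with DMSO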
LXRb hcDAF ctr – counter-screen for hcDAF-12 agonists: agonists of human LXR-beta. shares compounds with hcDAF-12 act. HEK293 Gal4-LXR tk-luc reporter, luminescence, 24 h; normalized: DMSO 0%, positive control 100%. activation, % at 6.8 µM. 3,400 tested, under 10 active. AID 743027;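 active = mean percent activation of the reporter above a cutoff set as the average over tested compounds plus their standard deviation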
hcDAF12 conf – hcDAF-12 agonism, confirmation assay; shares compounds with hcDAF-12 act; HEK293 hcDAF-12 lit1-tk-luc reporter, luminescence; % of Δ7-dafachronic acid response; activation, % at 6.8 µM; 3,400 compounds, 61% hits; AID 743032;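 active = mean activation across triplicate tests above the threshold derived from the earlier primary screen, cut at about 5.5% in these data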;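 also: 0% = DMSO only wells and 100% = 3 µM Δ7-dafachronic acid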
An asterisk follows results filed as active. Most compounds without a hit are left out; they make up all but 4.1% or so of the library.

Screening Fc1ccc(-c2cnn3c(-c4cccs4)ccnc23)cc1 returned hgDAF12 agonist 33*, DAX1 inh-1 4.9*, ssDAF-12 act 3.9*, hcDAF-12 act 32*, DAX1 inh-2 7.2*, DAX1 inh confirm 18*, SF1 mutant ctr 11*, LXRb hcDAF ctr 2 and hcDAF12 conf 23*.
Cc1ccccc1N=CC1=C(O)c2ccccc2C1=O was read as hgDAF12 agonist 11*, DAX1 inh-1 -3, ssDAF-12 act 2.1*, hcDAF-12 act 15*, DAX1 inh-2 5.5*, DAX1 inh confirm 5.8*, SF1 mutant ctr -1, LXRb hcDAF ctr 1 and hcDAF12 conf 8.3*.
For O=C(Nc1ccc(Cl)c(Cl)c1)C1CCN(c2nnc(-n3cccc3)s2)CC1 the results were hgDAF12 agonist 3, ssDAF-12 act -2, hcDAF-12 act 0 and DAX1 inh-2 0.
Screening O=C(Nc1ccncc1)c1cc2ccccc2cc1O returned hgDAF12 agonist 12*, DAX1 inh-1 2, ssDAF-12 act 0, hcDAF-12 act 6.7*, DAX1 inh-2 6.2*, DAX1 inh confirm 7.3*, SF1 mutant ctr 5.8*, LXRb hcDAF ctr 1 and hcDAF12 conf 6.3*.
Screening CCCCCCC(=O)NC1CCCCN(Cc2cccc(Cl)c2)C1=O (configuration not stated) returned hgDAF12 agonist 0, ssDAF-12 act -1, hcDAF-12 act -3 and DAX1 inh-2 0.
O=C1Cc2c([nH]c3ccc(Br)cc23)-c2ccccc2N1 was read as hgDAF12 agonist 11*, DAX1 inh-1 4, ssDAF-12 act 0, hcDAF-12 act 11*, DAX1 inh-2 7.5*, DAX1 inh confirm 6.4*, SF1 mutant ctr -6, LXRb hcDAF ctr 2 and hcDAF12 conf 8.5*.
`COc1ccc2sc(NCc3ccccc3)nc2c1` gave hgDAF12 agonist 6, DAX1 inh-1 1, ssDAF-12 act 0, hcDAF-12 act 7.1*, DAX1 inh-2 6.5*, DAX1 inh confirm 7.1*, SF1 mutant ctr 6.6*, LXRb hcDAF ctr 1 and hcDAF12 conf 4.
Cc1ccccc1/C=N/NC(=O)c1sccc1C was read as hgDAF12 agonist 27*, DAX1 inh-1 2, ssDAF-12 act 2.0*, hcDAF-12 act 12*, DAX1 inh-2 6.2*, DAX1 inh confirm 15*, SF1 mutant ctr 10*, LXRb hcDAF ctr 1 and hcDAF12 conf 5.
CCc1nnc(NC(=O)CSc2nc(C)cc(C)c2C#N)s1 was read as hgDAF12 agonist 11*, DAX1 inh-1 -1, ssDAF-12 act -1, hcDAF-12 act 7.7*, DAX1 inh-2 6.7*, DAX1 inh confirm 15*, SF1 mutant ctr 8.4*, LXRb hcDAF ctr 1 and hcDAF12 conf 9.5*.
`Clc1ccsc1-c1csc(-c2cccnc2)n1` gave hgDAF12 agonist 8, DAX1 inh-1 1, ssDAF-12 act 1, hcDAF-12 act 5 and DAX1 inh-2 0.
`c1csc(-c2noc(CN3CCc4sccc4C3)n2)c1` gave hgDAF12 agonist 4, DAX1 inh-1 0, ssDAF-12 act -1, hcDAF-12 act 0 and DAX1 inh-2 1.
`O=C(OCc1nc2ccccc2s1)c1ccco1` gave hgDAF12 agonist 11*, DAX1 inh-1 1, ssDAF-12 act 1, hcDAF-12 act 9.1*, DAX1 inh-2 4.9*, DAX1 inh confirm 7.4*, SF1 mutant ctr 4.7*, LXRb hcDAF ctr 1 and hcDAF12 conf 8.6*.
Screening Cc1ccc(-c2cc(C(=O)N=Nc3c(O)[nH]c4ccccc34)[nH]n2)cc1C returned hgDAF12 agonist 0, ssDAF-12 act -1, hcDAF-12 act -4 and DAX1 inh-2 1.

From PubChem
